Reference: PubChem BioAssay (Tox21)
Results filed as inconclusive are left out. Some structures have more than one record in an assay (separate samples or runs), and their calls can disagree. Activity calls are given as the source filed them. Unless noted, calls come from the whole dose curve; as a rule, active = well fitted curve in the direction sought with a large enough effect in the repeat runs; inconclusive = weak or mixed curves; inactive = no such curve, though single readings can be large; an effect the other way counts as inactive or inconclusive.

Experiments:
[1] = qHTS assay to identify small molecule antagonists of the progesterone receptor (PR) signaling pathway - cell viability counter screen (AID 1346798); note: series mostly up to about 92 µM; nearly all actives have a fitted effect of over 50% in size
Outline: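 Counter screen for cytotoxicity: viability of PR-UAS-bla HEK293T cells was measured with CellTiter-Glo luminescence following 16 hr compound exposure in the presence of R5020.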

[2] = qHTS assay to identify small molecule agonists of the progesterone receptor (PR) signaling pathway - cell viability counter screen (AID 1346799; calls by dose curve; note: nearly all actives have a fitted effect of over 45% in size; note: potency is the fitted concentration of half-maximal effect)
Outline: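 Cells (PR-UAS-bla HEK293T) are plated at 3,000/well in 2% charcoal-stripped FBS medium, rested 6 hr, dosed and incubated 16 hr at 37C. CellTiter-Glo is then added and luminescence measured after 30 min at room temperature.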

[3] = qHTS assay to identify small molecule antagonists of the TGF-beta/Smad signaling pathway - cell viability counter screen (AID 1346824); note: nearly all actives have a fitted effect of over 50% in size
Outline: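 SBE-bla HEK 293T cells, incubated overnight, then compound plus 0.25 ng/mL TGF-beta1 (stock added) for 5 hr at 37 C. Viability was read in the same wells by CellTiter-Glo luminescence after 30 min at room temperature.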

[4] = qHTS assay to identify small molecule agonists of the TGF-beta/Smad signaling pathway (AID 1346859; active = well fitted activation curve with a large enough effect in the signal ratio in the repeat runs, not every such curve was filed as active; the % refers to the signal ratio; note: series mostly up to about 77 µM)
Outline: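 Reporter line: HEK 293T with stably integrated SBE-controlled beta-lactamase. Compound exposure lasts 5 hr at 37 C and 5% CO2; substrate loading follows for 2 hr at room temperature, with emission read at 460 and 530 nm.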

[5] = Human pregnane X receptor (PXR) small molecule agonists, qHTS cell viability counter screen (AID 1346977); note: nearly all actives have a fitted effect of over 50% in size; note: potency is the fitted concentration of half-maximal effect
Outline: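 Cytotoxicity counter screen run in the same wells as the PXR luciferase assay, using PXR-Luc HepG2 cells in charcoal-stripped serum medium. Viability: CellTiter-Fluor fluorescence after 24hr compound treatment.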

[6] = Caspase-3/7 induction in HepG2 cells by small molecules, qHTS assay (AID 1346978); note: nearly all actives have a fitted effect of over 15% in size
Outline: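 Wild-type HepG2 cells, 2,000/well, settled 5 hr at 37 C and 5% CO2, then compound-treated for 17 hr; caspase-3/7 activity read by luminescent Caspase-Glo 3/7 after 30 min at room temperature.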

[7] = Caspase-3/7 induction in CHO-K1 cells by small molecules, qHTS assay (AID 1346980); note: nearly all actives have a fitted effect of over 15% in size
Outline: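 Wild-type CHO-K1 cells exposed to compounds for 17hr at 37 C, 5% CO2. Caspase-3/7 activity then measured by Caspase-Glo 3/7 luminescence after 30min at room temperature.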

[8] = biological target: Nuclear receptor subfamily 1 group I member 2 (Homo sapiens) (UniProt O75469); assay: Human pregnane X receptor (PXR) small molecule agonists, qHTS assay (AID 1346982); note: nearly all actives have a fitted effect of over 35% in size; note: potency is the fitted concentration of half-maximal effect
Sequence of Nuclear receptor subfamily 1 group I member 2 (Homo sapiens) (O75469 whole entry, looked up): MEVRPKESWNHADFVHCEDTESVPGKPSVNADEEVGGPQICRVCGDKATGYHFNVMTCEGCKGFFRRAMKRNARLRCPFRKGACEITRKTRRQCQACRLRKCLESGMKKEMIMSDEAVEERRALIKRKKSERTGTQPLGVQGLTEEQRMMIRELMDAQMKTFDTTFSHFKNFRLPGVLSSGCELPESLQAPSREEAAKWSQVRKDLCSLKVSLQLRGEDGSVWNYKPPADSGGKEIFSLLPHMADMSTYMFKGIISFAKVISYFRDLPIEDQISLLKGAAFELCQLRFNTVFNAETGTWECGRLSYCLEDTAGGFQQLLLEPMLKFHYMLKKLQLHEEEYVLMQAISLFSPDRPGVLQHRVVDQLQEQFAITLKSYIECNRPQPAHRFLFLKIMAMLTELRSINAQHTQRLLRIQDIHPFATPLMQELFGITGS
Outline: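 Cells: HepG2 stably carrying PXR-Luc. Medium held 5% charcoal-stripped FBS. Compounds in DMSO added after 5 hr plating, incubated 24 hr, then luminescence quantified with ONE-Glo.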

[9] = biological target: Cytochrome P450 2D6 (Homo sapiens) (UniProt P10635); assay: Cytochrome P450 Family 2 Subfamily D Member 6 (CYP2D6) small molecule antagonists: luciferase reporter qHTS assay (AID 1671196); note: nearly all actives have a fitted effect of over 50% in size; note: potency is the fitted concentration of half-maximal effect
Sequence of Cytochrome P450 2D6 (Homo sapiens) (P10635 whole entry, looked up): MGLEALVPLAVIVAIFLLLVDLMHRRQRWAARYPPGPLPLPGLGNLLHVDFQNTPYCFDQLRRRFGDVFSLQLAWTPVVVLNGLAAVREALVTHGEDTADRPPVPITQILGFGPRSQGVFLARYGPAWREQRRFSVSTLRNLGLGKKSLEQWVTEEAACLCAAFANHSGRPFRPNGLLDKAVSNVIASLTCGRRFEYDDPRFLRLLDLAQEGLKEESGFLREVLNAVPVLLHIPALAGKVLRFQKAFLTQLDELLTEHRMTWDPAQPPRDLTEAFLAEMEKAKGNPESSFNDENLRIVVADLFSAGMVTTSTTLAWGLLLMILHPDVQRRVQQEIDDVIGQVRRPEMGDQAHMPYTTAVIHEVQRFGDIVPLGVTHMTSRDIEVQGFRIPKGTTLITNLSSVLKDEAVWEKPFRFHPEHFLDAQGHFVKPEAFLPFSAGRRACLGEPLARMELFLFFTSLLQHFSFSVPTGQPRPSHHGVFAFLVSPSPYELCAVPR
Outline: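 Enzyme and proluciferin substrate were first combined with test chemical for 10 min at room temperature. Adding NADPH regeneration solution started a 1 h reaction, stopped with luciferin detection reagent and read by luminescence 20 min later.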

[10] = biological target: Progesterone receptor (Homo sapiens) (UniProt P06401); assay: qHTS assay to identify small molecule antagonists of the progesterone receptor (PR) signaling pathway (AID 1346795; active = well fitted inhibition curve with a large enough effect in the signal ratio in the repeat runs, not every such curve was filed as active; the % refers to the signal ratio; note: potency is the fitted concentration of half-maximal effect)
Sequence of Progesterone receptor (Homo sapiens) (P06401 whole entry, looked up): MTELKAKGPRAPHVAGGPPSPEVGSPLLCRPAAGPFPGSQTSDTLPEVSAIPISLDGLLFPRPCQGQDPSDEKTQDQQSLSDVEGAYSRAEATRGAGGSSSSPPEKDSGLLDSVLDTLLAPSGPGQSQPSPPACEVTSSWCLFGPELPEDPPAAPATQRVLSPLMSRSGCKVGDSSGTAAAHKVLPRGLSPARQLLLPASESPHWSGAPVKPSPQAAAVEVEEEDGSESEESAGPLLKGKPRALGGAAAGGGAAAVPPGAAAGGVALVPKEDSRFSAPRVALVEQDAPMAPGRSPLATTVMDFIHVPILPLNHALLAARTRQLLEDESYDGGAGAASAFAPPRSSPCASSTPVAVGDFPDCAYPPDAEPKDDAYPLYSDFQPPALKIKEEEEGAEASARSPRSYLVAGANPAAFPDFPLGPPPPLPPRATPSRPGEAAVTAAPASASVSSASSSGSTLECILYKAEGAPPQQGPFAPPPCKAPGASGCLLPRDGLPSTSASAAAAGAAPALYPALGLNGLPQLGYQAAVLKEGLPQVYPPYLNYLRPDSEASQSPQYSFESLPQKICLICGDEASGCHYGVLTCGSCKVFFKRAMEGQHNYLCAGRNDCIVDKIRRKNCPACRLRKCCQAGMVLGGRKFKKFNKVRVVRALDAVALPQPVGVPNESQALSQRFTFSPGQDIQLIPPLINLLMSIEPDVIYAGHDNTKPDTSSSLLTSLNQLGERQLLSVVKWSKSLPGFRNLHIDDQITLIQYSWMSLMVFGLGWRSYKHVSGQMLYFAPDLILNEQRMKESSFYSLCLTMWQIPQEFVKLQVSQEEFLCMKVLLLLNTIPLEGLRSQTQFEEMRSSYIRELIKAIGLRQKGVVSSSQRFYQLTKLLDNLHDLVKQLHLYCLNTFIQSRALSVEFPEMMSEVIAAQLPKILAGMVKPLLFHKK
Outline: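 Antagonist mode: compounds tested against 1 nM (final) promegestone stimulation in HEK293T cells expressing PR-UAS-bla reporter, 16 hr at 37C, 5% CO2; beta-lactamase activity detected via B/G FRET substrate after 2 hr at room temperature.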

[11] = qHTS assay to identify small molecule agonists of the TGF-beta/Smad signaling pathway - cell viability counter screen (AID 1346829); note: top concentration of the series differs between compounds; nearly all actives have a fitted effect of over 45% in size
Outline: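 Tox21 qHTS format: SBE-bla HEK 293T cells treated with DMSO-dissolved compounds for 5 hr; CellTiter-Glo luminescence after 30 min at room temperature.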

[12] = biological target: Thyrotropin-releasing hormone receptor (Homo sapiens) (UniProt P34981); assay: qHTS assay to identify small molecule antagonists of the thyrotropin-releasing hormone receptor (TRHR) signaling pathway (AID 1346877; active = well fitted inhibition curve with a large enough effect in the repeat runs, not every such curve was filed as active; note: series mostly up to about 51 µM)
Sequence of Thyrotropin-releasing hormone receptor (Homo sapiens) (P34981 whole entry, looked up): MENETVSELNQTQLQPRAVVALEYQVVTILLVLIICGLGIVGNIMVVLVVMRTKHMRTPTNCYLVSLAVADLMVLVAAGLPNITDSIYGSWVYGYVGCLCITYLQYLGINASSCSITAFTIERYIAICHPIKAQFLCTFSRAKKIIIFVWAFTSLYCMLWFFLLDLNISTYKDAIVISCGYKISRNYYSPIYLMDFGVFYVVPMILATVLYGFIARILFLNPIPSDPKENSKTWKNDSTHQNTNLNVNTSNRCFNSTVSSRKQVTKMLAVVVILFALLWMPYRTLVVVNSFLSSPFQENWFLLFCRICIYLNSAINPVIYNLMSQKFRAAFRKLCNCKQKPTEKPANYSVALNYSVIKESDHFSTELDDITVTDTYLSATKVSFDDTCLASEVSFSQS
Outline: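 Antagonism is measured as suppression of the calcium response to 1 nM TRH in TRHR-HEK293 cells that have been dye-loaded for 2 h at 37 °C after overnight plating. Each compound is tested at 15 concentrations in triplicate.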

[13] = biological target: Thyrotropin-releasing hormone receptor (Homo sapiens) (UniProt P34981); assay: qHTS assay to identify small molecule agonists of the thyrotropin-releasing hormone receptor (TRHR) signaling pathway (AID 1346891; calls by dose curve;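 note: HEK293 cells expressing TRHR with calcium dye readout; series mostly up to about 58 µM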)
Outline: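 Cells: TRHR-Hek293, seeded and incubated 18 h. Dye loading: 2 h at 37 °C. Compound added from DMSO stock by pin tool. Read-out: kinetic calcium fluorescence over 3 min.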

[14] = Caspase-3/7 induction in CHO-K1 cells by small molecules, qHTS cell viability counter screen (AID 1346979); note: nearly all actives have a fitted effect of over 35% in size; note: potency is the fitted concentration of half-maximal effect
Outline: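 Cytotoxicity counter screen run in parallel with the caspase-3/7 assay: CHO-K1 cells, 16hr compound treatment at 37C, then CellTiter-Fluor for 1hr before fluorescence reading.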

[15] = biological target: Nuclear receptor subfamily 1 group I member 2 (Homo sapiens) (UniProt O75469); assay: CYP3A4 induction through human pregnane X receptor (PXR) by small molecules, qHTS assay (AID 1346984); note: nearly all actives have a fitted effect of over 40% in size
Outline: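 Quantitative HTS in DPX-2 cells, i.e. HepG2 transfected with PXR response element and CYP3A4-promoter luciferase. Compounds in DMSO incubated 24hr at 37C; then P450-Glo CYP3A4 substrate, 3uM final, 3hr; One-Glo luminescence.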

[16] = biological target: Nuclear receptor subfamily 1 group I member 2 (Homo sapiens) (UniProt O75469); assay: Human pregnane X receptor (PXR) activation by small molecules, qHTS assay (AID 1346985); note: nearly all actives have a fitted effect of over 40% in size
Outline: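 DPX-2 cells (HepG2 co-transfected with a PXR response element and a CYP3A4-promoter luciferase construct) were seeded at 2,000 per well, rested 5 hr at 37C, then exposed to DMSO-dissolved compounds for 24 hr. Activation was read as luciferase luminescence.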

[17] = biological target: Cytochrome P450 2C19 (Homo sapiens) (UniProt P33261); assay: Cytochrome P450 Family 2 Subfamily C Member 19 (CYP2C19) small molecule antagonists: luciferase reporter qHTS assay (AID 1671197); note: nearly all actives have a fitted effect of over 65% in size; note: potency is the fitted concentration of half-maximal effect
Sequence of Cytochrome P450 2C19 (Homo sapiens) (P33261 whole entry, looked up): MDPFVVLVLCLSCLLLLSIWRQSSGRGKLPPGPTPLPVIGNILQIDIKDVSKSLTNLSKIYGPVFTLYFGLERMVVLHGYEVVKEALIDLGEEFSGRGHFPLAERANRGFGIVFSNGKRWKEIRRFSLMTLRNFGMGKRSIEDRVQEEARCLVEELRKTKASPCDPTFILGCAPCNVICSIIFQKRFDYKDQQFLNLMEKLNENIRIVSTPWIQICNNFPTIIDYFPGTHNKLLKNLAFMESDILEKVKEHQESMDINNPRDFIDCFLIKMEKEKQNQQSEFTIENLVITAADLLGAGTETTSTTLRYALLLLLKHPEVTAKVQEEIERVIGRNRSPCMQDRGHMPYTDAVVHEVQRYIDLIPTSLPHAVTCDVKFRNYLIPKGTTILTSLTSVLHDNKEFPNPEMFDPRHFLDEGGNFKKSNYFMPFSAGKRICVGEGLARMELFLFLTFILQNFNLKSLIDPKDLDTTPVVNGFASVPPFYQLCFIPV
Outline: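 Relative luminescence units recorded 20 min after the detection reagent stopped a 1 h, 37C CYP2C19 reaction on proluciferin substrate, which was started by NADPH regeneration following 10 min room-temperature compound preincubation; ketoconazole positive control.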

[18] = biological target: Progesterone receptor (Homo sapiens) (UniProt P06401); assay: qHTS assay to identify small molecule agonists of the progesterone receptor (PR) signaling pathway (AID 1346784; calls by dose curve; note: nearly all actives have a fitted effect of over 30% in size)
Outline: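 Cells (PR-UAS-bla HEK 293T, GripTite) were plated in assay medium containing 2% charcoal-stripped FBS and incubated 6 hr. Test compounds in DMSO were added for 16 hr at 37C. FRET substrate was then loaded for 2 hr at room temperature before fluorescence reading.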

[19] = Caspase-3/7 induction in HepG2 cells by small molecules, qHTS cell viability counter screen (AID 1346981); note: nearly all actives have a fitted effect of over 30% in size; note: potency is the fitted concentration of half-maximal effect
Outline: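 Cell viability is measured as a cytotoxicity counter screen alongside the Caspase-Glo 3/7 readout in identical wells. Wild-type HepG2 cells are treated with test compounds for 16 hr at 37 C before CellTiter-Fluor addition and a 1-hr incubation.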

Measured: Potency

CCO[Si](OCC)(OCC)OCC
inactive: [1] | [2] | [3] | [4] | [5] | [6] | [7] | [8] | [9]

CCCCC/C=C\C/C=C\CCCCCCCC(=O)O
22.1 µM (active) and inactive: [17]
active: [14] 60.1 µM | [8] 60.1 µM | [9] 31.2 µM
not listed: [2] | [4] | [18] | [19]
inactive: all other assays above

Cc1cc(C(C#N)c2ccc(Cl)cc2)c(Cl)cc1NC(=O)c1cc(I)cc(I)c1O (centres undefined)
inactive: [3] | [4] | [12] | [13] | [7] | [15] | [16] | [9]
active: [10] 29.8 µM | [5] 16.8 µM | [17] 8.71 µM

COC1=C(OC)C(=O)C(CCCCCCCCCCO)=C(C)C1=O
active: [9] 34.7 µM | [17] 4.9 µM
not listed: [1] | [2] | [3] | [10] | [11] | [14]
inactive: all other assays above

CNC(=O)c1ccccc1Sc1ccc2c(/C=C/c3ccccn3)n[nH]c2c1
active: [10] 16.8 µM | [2] 33.5 µM | [8] 0.376 µM | [9] 30.9 µM | [17] 17.4 µM
inactive: [4] | [12] | [13] | [6] | [7]

CC(C)(c1cc(Br)c(OCC(Br)CBr)c(Br)c1)c1cc(Br)c(OCC(Br)CBr)c(Br)c1 (centres undefined)
not listed: [10] | [15] | [16] | [17] | [18]
inactive: all other assays above

S=C([S-])NCCNC(=S)[S-].S=C([S-])NCCNC(=S)[S-].[Mn+2].[Zn+2]
active: [8] 5.31 µM
inactive: [18] | [4] | [5] | [7]

CC(C)(C)c1csc(-c2cc3cc(OCc4ccccc4CC(=O)O)ccc3o2)n1
active: [10] 43.3 µM | [5] 61.1 µM | [14] 61.1 µM | [19] 68.6 µM | [8] 61.1 µM
inactive: [3] | [12] | [13] | [6] | [7] | [9] | [17]
